The panel holds about 83,000 compounds, 20% with a hit somewhere; the sample as a whole holds those more often.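 Values shown are percent growth following 48 h exposure of cells in 96-well plates to a single concentration of compound; below 10 was considered active.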 Values without a mark were called inactive. Active and inactive are the calls of the source.
Each molecule was assayed on T-47D breast (assay: NCI-60 one-dose screen, 48 h (100 = growth as untreated, 0 = no growth, -100 = all killed)). Conditions: 10 µM unless noted.
Experimental: Growth inhibition of the T-47D human tumor cell line is measured as a screen for anti-cancer activity. Cells are grown in 96 well plates and exposed to the test compound for 48 hours. Compounds are tested at a single concentration, which is 10^-5 M for most compounds. The reported endpoint is percent growth (GI% or GIPRCNT), where numbers from 0 - 100% represent growth inhibition, and numbers from -100% - 0 represent cell death. For example, a value of 40 represents 60% growth inhibition. A value of 0 means no net growth occurred over the course of the experiment. A value of -40 indicates 40% of cells at the beginning of the experiment died by the end of the experiment. A value of -100 means all cells are dead at the end of the experiment.
NCI-60 Human Tumor Cell Lines Screen was performed using the standard one-dose NCI protocol, which is described in more detail at https://dtp.cancer.gov/discovery_development/nci-60/default.htm.
Compounds with GIPRCNT values below 10 were considered active. Activity score was based on GIPRCNT using the following formula: […]
Score is 0 for GIPRCNT values of 100 or above, 50 for GIPRCNT values of 0, and 100 for GIPRCNT values of -100.

First: COc1cc2ncnc(Nc3ccc(S(=O)(=O)Nc4nccs4)cc3)c2cc1OCCCN1CCOCC1
Second: COc1ccc(Oc2nc(Nc3ccc(N4CCOCC4)cc3)ncc2NC(=O)Nc2cccc(OC)c2)cc1
The growth of the first is higher: 106% for the first, 75.2% for the second.

Going from `COc1ccc(/C=C/C(=O)CCC(=O)O)cc1OC` to `CCOC(=O)C1=C(C)NC(=S)NC1c1ccccc1` (stereo not given), the growth rises from 93.1% to 96.2%.

Compared with `COc1ccc2nc(-c3ccc(-c4noc(-c5ccc(Cl)cc5)n4)cc3)[nH]c2c1`, `COc1ccc(-c2conc2-n2nc(-c3ccccc3)nc2-c2ccccc2)cc1` is higher in growth: 67.3% for the first, 102% for the second.

Compared with `CCN(CC)c1cc(C)c(Cc2c(OC)ccc3ccccc23)cc1C`, `COc1cc(CN(c2ccc(C)cc2)C2OC(=O)c3ccccc32)cc(OC)c1OC` (stereo not given) is lower in growth: 82.3% for the first, 53.8% for the second.

Going from `CCOC(=O)C1C(=O)C=C(c2ccccc2)CC1c1sc(N(C)Cc2ccccc2)nc1Cl` (stereo not given) to `COc1ccc2c(c1)sc1nc(-c3ccccc3)c(-c3cccc4ccccc34)n12`, the growth rises from 60.4% to 60.5%.

Compared with `CS(=O)(=O)c1ccc(C(=O)N/N=C/c2ccccc2Cl)cc1`, `Cc1ccc(C(CN(C)C)C(=O)c2ccccc2)cc1` (stereo not given) is lower in growth: 87.5% for the first, 33% for the second.

Going from `O=[N+]([O-])c1ccc(SSc2ccc([N+](=O)[O-])cc2Cl)c(Cl)c1` to `O=C(Cc1ccc([N+](=O)[O-])cc1)Oc1ccccc1`, the growth rises from 70.6% to 109%.

Going from `c1csc(-c2cnc3nonc3n2)c1` to `CN(C)c1nc(-c2cccs2)n2nc(-c3ccco3)cc2n1`, the growth rises from 45.9% to 53.5%.

Compared with `CC(C)c1ccc2c(c1)CCC1C2CCCC1(C)NCc1ccccc1` (stereo not given), `Cc1ccccc1C1CC(=O)c2ccccc2C1C` (stereo not given) is higher in growth: 12.8% for the first, 107% for the second.

Compared with `C=CCN1C(=O)/C(=c2\sc3n(c2=O)C2C(NN=3)N(CC)C(=O)N2CC)c2ccccc21` (stereo not given), `CN1C(=O)N(C)C2C1NN=c1s/c(=C\c3ccc(C(F)(F)F)cc3)c(=O)n12` (stereo not given) is lower in growth: 57.6% for the first, 24.6% for the second.

Compared with `N/N=C(\C(=N\N)c1ccccc1)c1ccccc1`, `CN(C)CC(=O)c1ccc2cc(Br)c3ccccc3c2c1` is lower in growth: 93% for the first, 37.1% for the second.

First: CC(C)(C)[Si](C)(C)OC1[C@@H](O[Si](C)(C)C(C)(C)C)[C@@H](CNC(=O)NC(=O)NC(=O)CI)O[C@H]1n1cnc2c(NC(=O)Nc3ccccc3)ncnc21 (stereo not given in full)
Second: CC1=CCC2C1CC=C(C)C(CC[C@H]1[C@@](C)(O)CCC3OC(C)(C)[C@H](OC(=O)c4ccccc4)CC[C@@]31C)C2(C)C (stereo not given in full)
The growth of the first is higher: 87.5% for the first, 74.4% for the second.

Going from `COc1ccc(NC(=O)c2sc3c(=O)[nH]c(C(F)(F)F)nc3c2C)cc1` to `COCc1nc(NS(=O)(=O)c2ccc(N)cc2)nc(C)c1Br`, the growth rises from 89.7% to 96.1%.

Compared with `Cc1cc2nc(CN)[nH]c2cc1C`, `CCS(=O)(=O)Nc1cccc(Nc2c3cccc(C)c3nc3c(C)cccc23)c1OC` is lower in growth: 94.4% for the first, 22.2% for the second.

Going from `COc1cccc(-c2nc3sccn3c2-c2ccnc(NCCN3CCCN(C)S3(=O)=O)n2)c1` to `COc1ccc(-c2cnc(-c3ccncc3-c3cccc(OC)c3)o2)cc1`, the growth falls from 72.4% to 37.2%.

Compared with `CN1C2CCC1/C(=C\c1ccc(Cl)cc1)C(=O)/C2=C/c1ccc(Cl)cc1`, `N#Cc1ccc(-c2ccc(-c3cccs3)o2)cc1F` is lower in growth: 59.7% for the first, 23.7% for the second.

First: C#CCNc1nc(NCCNC(=O)CCl)nc(N(C)CCCCc2ccccc2)n1
Second: CCN(CC)CCNC(=O)C(F)(F)C(F)(F)C(F)(F)F
The growth of the first is lower: 93% for the first, 110% for the second.

Compared with `O=c1oc2ccccc2cc1-c1cc(-c2ccc(-c3cc(-c4cc5ccccc5oc4=O)nc(-c4cc5ccccc5oc4=O)c3)cc2)cc(-c2cc3ccccc3oc2=O)n1`, `Brc1ccsc1Br` is higher in growth: 91.1% for the first, 95.4% for the second.

Going from `CCCCCCCCOC(=O)C(C)OC(=O)OCCOCCOC(=O)OC(C)C(=O)OCCCCCCCC` (stereo not given) to `CCCCCCCCCCCCCC`, the growth rises from 99.9% to 101%.

With `CC(CN1CCN(CC(C)Nc2ccnc3cc(Cl)ccc23)CC1)Nc1ccnc2cc(Cl)ccc12` (stereo not given) the growth was -21.3% (active).
With `CCCCCCCCCCCCCCCC1=NC(C)(C)CN1C(C)C` the growth was -11.2% (active).

— PubChem BioAssay (NCI)
